PubChem BioAssay AID1159580 (chemical genetic matrix, 2015)
Among all 5,500 compounds or so, about 2,000 (36%) were called active. Not shown: some 18% with an inconclusive outcome. No stated cut-off is given here; in the data, active means normalized growth mostly below about 0.91 (no sharp cut-off); inconclusive means no clear call, values can overlap the other calls; inactive means mostly above about 0.92. Some of the results follow.

Experiment: chemical genetic growth profiling, strain panel (AID 1159580);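 further: tested at 20 µM; growth read once vehicle control cultures reached saturation at 30 °C; 1 = growth at the plate median or of vehicle wells; lower values mean less growth of the strain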
Conditions: growth OD
[1] = S. cerevisiae deletion strains, locus YDL101C, strain DUN1, hits give low values
[2] = S. cerevisiae deletion strains, locus YHR030C, strain SLT2, hits give low values

Measured: normalized growth

Cc1cccc(NC(=S)N/N=C\c2ccc(F)cc2)c1
inactive: S. cerevisiae deletion strains, locus YAR019C, strain CDC15, hits give low values 0.96 | S. cerevisiae deletion strains, locus YBL105C, strain PKC1, hits give low values 0.966 | S. cerevisiae deletion strains, locus YBR135W, strain CKS1, hits give low values 0.966 | S. cerevisiae deletion strains, locus YBR136W, strain MEC1, hits give low values 0.965 | S. cerevisiae deletion strains, locus YBR160W, strain CDC28, hits give low values 0.958 | S. cerevisiae deletion strains, locus YDL017W, strain CDC7, hits give low values 0.958 | S. cerevisiae deletion strains, locus YDL028C, strain MPS1, hits give low values 0.958 | [1] 0.967 | S. cerevisiae deletion strains, locus YDL108W, strain KIN28, hits give low values 0.962 | S. cerevisiae deletion strains, locus YDL132W, strain cdc53, hits give low values 0.934 | S. cerevisiae deletion strains, locus YDL214C, strain PRR2, hits give low values 0.867 | S. cerevisiae deletion strains, locus YDR052C, strain DBF4, hits give low values 0.956 | S. cerevisiae deletion strains, locus YDR054C, strain cdc34, hits give low values 0.938 | S. cerevisiae deletion strains, locus YDR226W, strain ADK1, hits give low values 0.952 | S. cerevisiae deletion strains, locus YDR477W, strain SNF1, hits give low values 0.835 | S. cerevisiae deletion strains, locus YER123W, strain YCK3, hits give low values 0.806 | S. cerevisiae deletion strains, locus YER133W, strain GLC7, hits give low values 0.847 | S. cerevisiae deletion strains, locus YFL009W, strain cdc4, hits give low values 0.953 | S. cerevisiae deletion strains, locus YFL029C, strain CAK1, hits give low values 0.954 | S. cerevisiae deletion strains, locus YFR003C, strain YPI1, hits give low values 0.972 | S. cerevisiae deletion strains, locus YFR019W, strain FAB1, hits give low values 0.919 | S. cerevisiae deletion strains, locus YFR028C, strain CDC14, hits give low values 0.954 | S. cerevisiae deletion strains, locus YGR040W, strain KSS1, hits give low values 0.824 | S. cerevisiae deletion strains, locus YGR052W, strain FMP48, hits give low values 0.871 | S. cerevisiae deletion strains, locus YGR092W, strain DBF2, hits give low values 0.691 | S. cerevisiae deletion strains, locus YHR079C, strain IRE1, hits give low values 0.762 | S. cerevisiae deletion strains, locus YHR082C, strain KSP1, hits give low values 0.825 | S. cerevisiae deletion strains, locus YHR205W, strain SCH9, hits give low values 0.874 | S. cerevisiae deletion strains, locus YIL147C, strain SLN1, hits give low values 0.963 | S. cerevisiae deletion strains, locus YJL095W, strain BCK1, hits give low values 0.834 | S. cerevisiae deletion strains, locus YJL128C, strain PBS2, hits give low values 0.98 | S. cerevisiae deletion strains, locus YJL157C, strain FAR1, hits give low values 0.876 | S. cerevisiae deletion strains, locus YJR016C, strain ILV3, hits give low values 0.961 | S. cerevisiae deletion strains, locus YJR066W, strain TOR1, hits give low values 0.773 | S. cerevisiae deletion strains, locus YKL048C, strain ELM1, hits give low values 0.919 | S. cerevisiae deletion strains, locus YKL067W, strain YNK1, hits give low values 0.9 | S. cerevisiae deletion strains, locus YKL101W, strain HSL1, hits give low values 0.884 | S. cerevisiae deletion strains, locus YKL193C, strain SDS22, hits give low values 0.961 | S. cerevisiae deletion strains, locus YKL203C, strain TOR2, hits give low values 0.844 | S. cerevisiae deletion strains, locus YLR133W, strain CKI1, hits give low values 0.847 | S. cerevisiae deletion strains, locus YLR403W, strain SFP1, hits give low values 0.789 | S. cerevisiae deletion strains, locus YML070W, strain DAK1, hits give low values 0.88 | S. cerevisiae deletion strains, locus YMR001C, strain CDC5, hits give low values 0.965 | S. cerevisiae deletion strains, locus YMR205C, strain PFK2 (second series), hits give low values 0.879 | S. cerevisiae deletion strains, locus YMR277W, strain FCP1, hits give low values 0.958 | S. cerevisiae deletion strains, locus YNL006W, strain LST8, hits give low values 0.967 | S. cerevisiae deletion strains, locus YNL020C, strain ARK1, hits give low values 0.853 | S. cerevisiae deletion strains, locus YNL161W, strain CBK1, hits give low values 0.969 | S. cerevisiae deletion strains, locus YNL183C, strain NPR1, hits give low values 0.749 | S. cerevisiae deletion strains, locus YNL207W, strain RIO2, hits give low values 0.946 | S. cerevisiae deletion strains, locus YNL222W, strain SSU72, hits give low values 0.965 | S. cerevisiae deletion strains, locus YNL307C, strain MCK1 (second series), hits give low values 0.788 | S. cerevisiae deletion strains, locus YOL078W, strain AVO1, hits give low values 0.953 | S. cerevisiae deletion strains, locus YOL136C, strain PFK27, hits give low values 0.844 | S. cerevisiae deletion strains, locus YOR061W, strain CKA2, hits give low values 0.839 | S. cerevisiae deletion strains, locus YOR119C, strain RIO1, hits give low values 0.915 | S. cerevisiae deletion strains, locus YOR231W, strain MKK1, hits give low values 0.843 | S. cerevisiae deletion strains, locus YOR329C, strain SCD5, hits give low values 0.959 | S. cerevisiae deletion strains, locus YPL031C, strain PHO85, hits give low values 0.794 | S. cerevisiae deletion strains, locus YPL153C, strain RAD53, hits give low values 0.773 | S. cerevisiae deletion strains, locus YPL204W, strain HRR25, hits give low values 0.795 | S. cerevisiae deletion strains, locus YPL209C, strain IPL1, hits give low values 0.964 | S. cerevisiae deletion strains, locus YPR025C, strain CCL1, hits give low values 0.961 | S. cerevisiae deletion strains, locus YPR106W, strain ISR1, hits give low values 0.968 | S. cerevisiae deletion strains, locus YPR111W, strain DBF20, hits give low values 0.965 | S. cerevisiae deletion strains, strain NNK1, hits give low values 0.967 | S. cerevisiae deletion strains, strain TSCII, hits give low values 0.961
active: [2] 0.821 | S. cerevisiae deletion strains, locus YJR066W, strain TOR1 (second series), hits give low values 0.601 | S. cerevisiae deletion strains, locus YLR113W, strain HOG1, hits give low values 0.847 | S. cerevisiae deletion strains, locus YPL256C, strain CLN2, hits give low values 0.843

CCCOc1ccccc1/C=N\NC(=S)Nc1cccc(F)c1
inactive: S. cerevisiae deletion strains, locus YAL013W, strain DEP1, hits give low values 0.999 | S. cerevisiae deletion strains, locus YBR229C, strain ROT2, hits give low values 1.02 | S. cerevisiae deletion strains, locus YCL061C, strain MRC1, hits give low values 1.01 | [1] 1.04 | S. cerevisiae deletion strains, locus YDR150W, strain NUM1, hits give low values 1 | S. cerevisiae deletion strains, locus YEL061C, strain CIN8, hits give low values 1 | S. cerevisiae deletion strains, locus YGR078C, strain PAC10, hits give low values 1 | S. cerevisiae deletion strains, locus YGR229C, strain SMI1, hits give low values 1.01 | [2] 0.921 | S. cerevisiae deletion strains, locus YHR087W, strain rtc3, hits give low values 1.03 | S. cerevisiae deletion strains, locus YJL187C, strain SWE1, hits give low values 1 | S. cerevisiae deletion strains, locus YJR043C, strain POL32, hits give low values 1.01 | S. cerevisiae deletion strains, locus YJR075W, strain HOC1, hits give low values 1.08 | S. cerevisiae deletion strains, locus YLR039C, strain RIC1, hits give low values 1.02 | S. cerevisiae deletion strains, locus YLR058C, strain SHM2 (second series), hits give low values 1 | S. cerevisiae deletion strains, locus YLR085C, strain ARP6, hits give low values 0.882 | S. cerevisiae deletion strains, locus YLR262C, strain YPT6, hits give low values 1.02 | S. cerevisiae deletion strains, locus YML094W, strain GIM5, hits give low values 1.01 | S. cerevisiae deletion strains, locus YMR219W, strain ESC1, hits give low values 1.01 | S. cerevisiae deletion strains, locus YMR263W, strain SAP30, hits give low values 0.966 | S. cerevisiae deletion strains, locus YMR307W, strain GAS1, hits give low values 0.93 | S. cerevisiae deletion strains, locus YNL153C, strain GIM3, hits give low values 1 | S. cerevisiae deletion strains, locus YNL298W, strain CLA4 (second series), hits give low values 0.983 | S. cerevisiae deletion strains, locus YNL322C, strain KRE1, hits give low values 1.03 | S. cerevisiae deletion strains, locus YNR030W, strain Alg12, hits give low values 0.988 | S. cerevisiae deletion strains, locus YPL055C, strain LGE1, hits give low values 0.945 | S. cerevisiae deletion strains, locus YPL241C, strain CIN2, hits give low values 0.996 | S. cerevisiae deletion strains, locus YPR135W, strain CTF4, hits give low values 0.987 | S. cerevisiae strains, strain wild type, hits give low values 1
